Measurements published in the supplement of paper PMC3545927.
Some of the results follow. How many sequences the whole screen found active is unknown.

B1: HC2552 (peptide)
chain: CASTPCSAELAGNASASA
B2: HC2276 (peptide)
chain: CAGLEVVTSTAGNASASA
B3: HC823 (peptide)
chain: CASILGIGTVAGNASASA
B4: HC676 (peptide)
chain: CAAYAQQTRGAGNASASA
B5: HC756 (peptide)
chain: CAKAVDFIPVAGNASASA
B6: FS-570 (peptide)
chain: CATPQRLRRQAGNASASA
B7: HC933 (peptide)
chain: CATPGLPVCQAGNASASA
B8: HC2247 (peptide)
chain: CAEVVTSTWFAGNASASA
B9: FS-1121 (peptide)
chain: CAETRRERRRAGNASASA
B10: FS-800 (peptide)
chain: CAIFLRLKRRAGNASASA
B11: FS-1701 (peptide)
chain: CARFLRHTGRAGNASASA
B12: FS-361 (peptide)
chain: CALRRRLKRRAGNASASA
B13: FS-1304 (peptide)
chain: CAAMRRLKRRAGNASASA
B14: FS-1155 (peptide)
chain: CAREQRERRRAGNASASA
B15: HC2117 (peptide)
chain: CASDVVCCSMAGNASASA
B16: HC2 (peptide)
chain: CAMEEGSQHLAGNASASA
B17: HC1211 (peptide)
chain: CAYVTGMTTDAGNASASA
B18: HC900 (peptide)
chain: CAQDAVSRTQAGNASASA
B19: HC2271 (peptide)
chain: CADLEVVTSTAGNASASA
B20: HC228 (peptide)
chain: CAGYIPLVGAAGNASASA
B21: FS-349 (peptide)
chain: CALEHRRMRRAGNASASA
B22: FS-1368 (peptide)
chain: CALRRRMRRRAGNASASA
B23: HC2556 (peptide)
chain: CASTPCSAGLAGNASASA
B24: HC1668 (peptide)
chain: CAWEECSQHLAGNASASA
B25: HC2476 (peptide)
chain: CAGTPCSAHLAGNASASA
B26: HC1823 (peptide)
chain: CAATPCSGSWAGNASASA
B27: HC2175 (peptide)
chain: CAEHVTSTWVAGNASASA
B28: FS-1747 (peptide)
chain: CARLRRVVGQAGNASASA
B29: FS-2713 (peptide)
chain: CARLRREPGGAGNASASA
B30: FS-2576 (peptide)
chain: CARLRRQKLSAGNASASA
B31: FS-2494 (peptide)
chain: CARLRRDTQQAGNASASA
B32: FS-2712 (peptide)
chain: CARLRRAADHAGNASASA
B33: FS-2706 (peptide)
chain: CARLKRIISHAGNASASA
B34: FS-2716 (peptide)
chain: CARLRRRTSHAGNASASA
B35: FS-2653 (peptide)
chain: CARDRRMMSQAGNASASA
B36: FS-1861 (peptide)
chain: CARLRRVSHQAGNASASA
B37: FS-2032 (peptide)
chain: CARIRRRASQAGNASASA
B38: HC1777 (peptide)
chain: CAMEECSQHSAGNASASA
B39: NG7 (peptide)
chain: CAPPEELKFQAGNASASA
B40: FS-2392 (peptide)
chain: CARANRIVNAAGNASASA
B41: HC1040 (peptide)
chain: CATFWAKHMWAGNASASA
B42: FS-2433 (peptide)
chain: CARLRRILEVAGNASASA
B43: FS-2995 (peptide)
chain: CARLRRRASQAGNASASA
B44: FS-3197 (peptide)
chain: CARLRRASWVAGNASASA
B45: FS-2996 (peptide)
chain: CARLRRTMLVAGNASASA
B46: FS-2569 (peptide)
chain: CARLHRFDSQAGNASASA

Target: furin, P09958
Sequence (P09958 whole entry): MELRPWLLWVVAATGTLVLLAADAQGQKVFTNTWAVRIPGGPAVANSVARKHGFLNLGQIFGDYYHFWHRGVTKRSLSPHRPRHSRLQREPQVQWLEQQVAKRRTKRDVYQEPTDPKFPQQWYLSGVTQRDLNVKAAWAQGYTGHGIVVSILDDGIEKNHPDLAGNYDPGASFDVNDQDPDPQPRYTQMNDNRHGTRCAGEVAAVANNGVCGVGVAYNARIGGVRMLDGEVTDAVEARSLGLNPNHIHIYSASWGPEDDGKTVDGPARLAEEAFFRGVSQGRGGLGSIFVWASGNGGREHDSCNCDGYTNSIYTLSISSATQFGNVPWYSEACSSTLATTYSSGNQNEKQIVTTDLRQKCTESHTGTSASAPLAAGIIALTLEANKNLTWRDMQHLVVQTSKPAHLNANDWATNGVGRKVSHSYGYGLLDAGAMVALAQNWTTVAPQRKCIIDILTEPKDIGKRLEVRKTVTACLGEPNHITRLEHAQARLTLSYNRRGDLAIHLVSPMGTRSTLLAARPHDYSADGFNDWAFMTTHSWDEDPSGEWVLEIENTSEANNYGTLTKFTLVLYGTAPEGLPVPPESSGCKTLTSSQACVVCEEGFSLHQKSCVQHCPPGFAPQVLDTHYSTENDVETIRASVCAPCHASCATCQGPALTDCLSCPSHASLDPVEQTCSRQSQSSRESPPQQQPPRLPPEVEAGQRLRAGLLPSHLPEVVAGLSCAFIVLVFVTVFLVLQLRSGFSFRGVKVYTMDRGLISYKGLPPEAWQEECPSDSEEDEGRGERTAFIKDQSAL
Assay: furin cleavage Z-score vs untreated control; higher = more cleavage, active = 3.5 or more, inactive = 1 or less, 8 variable residues between constant flanks
Outline: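 Magnetic beads held 8-mer peptides by the N-terminus, each fused to a cDNA oligonucleotide, and purified furin was added for 7.5, 15 or 30 min. Released DNA was sequenced after PCR adapter tagging. The cleavage Z-score is the log count relative to furin-free reactions, lowess-adjusted and divided by median absolute deviation.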
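Also: purified furin at 1:10 enzyme:substrate in 50 mM HEPES pH 7.5.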

Sequence	furin cleavage Z-score (7.5 min)	furin cleavage Z-score (15 min)	furin cleavage Z-score (30 min)
B1	-0.156 (inactive)	0.767 (inactive)	0.789 (inactive)
B2	1.36	-0.694 (inactive)	-0.958 (inactive)
B3	-0.809 (inactive)	0.141 (inactive)	-0.562 (inactive)
B4	0.0125 (inactive)	0.047 (inactive)	1.9
B5	-0.823 (inactive)	-0.464 (inactive)	-0.656 (inactive)
B6	7.8 (active)	8.92 (active)	4.33 (active)
B7	0.0348 (inactive)	-0.269 (inactive)	0.151 (inactive)
B8	-0.0997 (inactive)	1.76	0.942 (inactive)
B9	3.87 (active)	4.13 (active)	4.7 (active)
B10	3.63 (active)	3.18	3.43
B11	2.28	1.08	0.702 (inactive)
B12	7.56 (active)	7.31 (active)	5.73 (active)
B13	8.73 (active)	7.83 (active)	8.17 (active)
B14	0.997 (inactive)	2.01	2.01
B15	1.61	-1.16 (inactive)	0.074 (inactive)
B16	-0.0457 (inactive)	-0.462 (inactive)	1.87
B17	-0.923 (inactive)	-0.868 (inactive)	-1.18 (inactive)
B18	-0.887 (inactive)	-1.13 (inactive)	-1.41 (inactive)
B19	-1.06 (inactive)	0.142 (inactive)	-0.409 (inactive)
B20	-0.438 (inactive)	-0.464 (inactive)	-0.124 (inactive)
B21	11 (active)	10.5 (active)	9.29 (active)
B22	3.44	4.48 (active)	4.37 (active)
B23	-0.924 (inactive)	-0.11 (inactive)	-0.471 (inactive)

Sequence	furin cleavage Z-score (7.5 min)	furin cleavage Z-score (15 min)	furin cleavage Z-score (30 min)
B24	2.53	0.743 (inactive)	0.0767 (inactive)
B25	-0.662 (inactive)	-0.917 (inactive)	-0.0259 (inactive)
B26	-0.934 (inactive)	-0.493 (inactive)	-0.88 (inactive)
B27	-1.96 (inactive)	1.55	0.829 (inactive)
B28	0.978 (inactive)	-0.277 (inactive)	1.66
B29	-0.934 (inactive)	-0.299 (inactive)	-0.815 (inactive)
B30	0.0621 (inactive)	0.201 (inactive)	-0.745 (inactive)
B31	8.34 (active)	9.45 (active)	7.24 (active)
B32	8.97 (active)	8.17 (active)	7.64 (active)
B33	0.518 (inactive)	-1.37 (inactive)	-0.856 (inactive)
B34	1.21	1.27	4.1 (active)
B35	0.37 (inactive)	0.534 (inactive)	0.367 (inactive)
B36	-2.01 (inactive)	0.557 (inactive)	1.98
B37	3.16	3.54 (active)	4.94 (active)
B38	2.1	0.565 (inactive)	0.168 (inactive)
B39	-0.102 (inactive)	-1.12 (inactive)	0.127 (inactive)
B40	0.0348 (inactive)	-1.24 (inactive)	-1.84 (inactive)
B41	0.313 (inactive)	-0.474 (inactive)	0.00738 (inactive)
B42	-1.97 (inactive)	-0.173 (inactive)	0.88 (inactive)
B43	2.66	4.61 (active)	4.94 (active)
B44	1.44	1.96	4.56 (active)
B45	0.457 (inactive)	-0.166 (inactive)	0.463 (inactive)
B46	-0.521 (inactive)	0.134 (inactive)	0.911 (inactive)
